Test results as given in PubChem BioAssay (NCI).
This is part of a sample that, as a whole, favours compounds with a hit. Of some 83,000 tested, about 20% had one in any assay.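 A percent growth of 40 corresponds to 60% growth inhibition; 0 means no net growth; -100 means all cells died. Active threshold: below 10.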 Values without a mark were called inactive. The source made the active and inactive calls.

How the values were obtained:
Test in all cases: NCI-60 one-dose screen, 48 h (100 = growth as untreated, 0 = no growth, -100 = all killed)
Settings in all cases: 10 µM unless noted
NCI-H23 lung = test system: NCI-H23 lung
NCI-H226 lung = test system: NCI-H226 lung
NCI-H322M lung = test system: NCI-H322M lung
HOP-62 NSCLC = test system: HOP-62 NSCLC
NCI-H460 lung = test system: NCI-H460 lung
HOP-92 NSCLC = test system: HOP-92 NSCLC
NCI-H522 lung = test system: NCI-H522 lung
A549/ATCC NSCLC = test system: A549/ATCC NSCLC
786-0 renal = test system: 786-0 renal
COLO 205 colon = test system: COLO 205 colon
DU-145 prostate = test system: DU-145 prostate
K-562 leukemia = test system: K-562 leukemia
MALME-3M melanoma = test system: MALME-3M melanoma
MDA-MB-231 breast = test system: MDA-MB-231 breast
RXF 393 renal = test system: RXF 393 renal
SF-268 CNS = test system: SF-268 CNS
SF-295 CNS = test system: SF-295 CNS
SF-539 CNS = test system: SF-539 CNS
UACC-257 melanoma = test system: UACC-257 melanoma
M14 melanoma = test system: M14 melanoma

SMILES	growth (NCI-H23 lung)	growth (NCI-H226 lung)	growth (NCI-H322M lung)	growth (HOP-62 NSCLC)	growth (NCI-H460 lung)	growth (HOP-92 NSCLC)	growth (NCI-H522 lung)	growth (A549/ATCC NSCLC)	growth (786-0 renal)	growth (COLO 205 colon)	growth (DU-145 prostate)	growth (K-562 leukemia)	growth (MALME-3M melanoma)	growth (MDA-MB-231 breast)	growth (RXF 393 renal)	growth (SF-268 CNS)	growth (SF-295 CNS)	growth (SF-539 CNS)	growth (UACC-257 melanoma)	growth (M14 melanoma)
COc1ccc(NC(=O)c2ccc(Nc3ncnc4c3cnn4-c3cccc(F)c3)cc2)cc1	103%	103%	103%	101%	102%	96.4%	96.9%	101%	104%	109%	103%	94.8%	92.6%	92%	90.2%	99.1%	98.3%	96.5%	97.9%	98.4%
COc1cc(-c2nccc3[nH]c(-c4cccc5[nH]ccc45)nc23)cc(OC)c1OC	26.8%	34%	64%	12.2%	7.17% (active)	-2.13% (active)	-15.7% (active)	17.3%	7.27% (active)	-62.9% (active)	22.7%	8.35% (active)	56%	19.7%	50.8%	34.2%	21%	3.35% (active)	58.7%	20.6%
C/C(Cc1ccc(Cl)cc1)=C(\c1ccc(OCCN2CCCCCC2)cc1)c1ccc(OC(=O)c2ccccc2)cc1	46.8%	86.2%	70%	81%	3.3% (active)	-4.45% (active)	62.4%	54.3%	12%	44.7%	55.6%	1.83% (active)	11.7%	39.7%	22%	37.1%	56%	71%	45.2%	-49.8% (active)
NS(=O)(=O)c1ccc(C(=O)NN2C(=O)c3ccccc3C2=O)cc1	105%	111%	110%	108%	112%	107%	99.5%	110%	105%	108%	105%	101%	109%	109%	120%	92.8%	98.7%	113%	110%	104%
O=C(C[C@]1(O)C(=O)Nc2ccc(Br)cc21)c1ccco1	97%	92.9%	93.8%	106%	105%	102%	88.3%	104%	108%	106%	106%	93.8%	84.1%	98.6%	108%	88.5%	103%	104%	101%	99.1%
O=C1/C(=C/c2ccc(Cl)cc2)CN(C(=O)C(Cl)Cl)C/C1=C\c1ccc(Cl)cc1	-69.2% (active)	-24.4% (active)	-70.9% (active)	-61.5% (active)	-64.9% (active)	-59.9% (active)	-60.3% (active)	-21.2% (active)	-80.2% (active)	-68.5% (active)	-89.7% (active)	-3.91% (active)	-65% (active)	-23.9% (active)	-88.2% (active)	-74.9% (active)	-86.7% (active)	-96.3% (active)	-42.3% (active)	-68.7% (active)
O=C(/C=C/c1cn(-c2ccccc2)nc1-c1ccccc1)CCC(=O)NO	99.3%	93.9%	106%	93.3%	113%	109%	79.5%	91.5%	97.3%	107%	112%	99.6%	104%	105%	102%	97%	96.1%	113%	92.7%	100%
N#Cc1c(-c2ccccc2)nc2c(c(-c3ccccc3)nn2-c2ccccc2)c1-c1ccc(N2CCCCC2)cc1	93.9%	89.1%	97.2%	95.9%	103%	98.7%	98.6%	87.9%	98.5%	104%	103%	92.7%	98.6%	97.7%	115%	101%	97.9%	100%	93.3%	90.8%
CC[C@H](Nc1nc(N)nc(C)c1C#N)c1nc2cccc(CN(C)c3ncc(C(=O)NO)cn3)c2c(=O)n1-c1ccccc1	11.6%	24.3%	5.95% (active)	11.4%	10.8%	-28.3% (active)	-45.2% (active)	27.4%	11.9%	-55.8% (active)	18.5%	8.69% (active)	8.44% (active)	-12.6% (active)	-61% (active)	12.1%	-8.31% (active)	8.35% (active)	-20.8% (active)	9.1% (active)
Cc1c(O)cc(-c2cnc(N/N=C/c3ccccc3)s2)c(O)c1C	97.7%	92.4%	97.6%	107%	102%	92.6%	82.3%	94.1%	117%	111%	105%	89.9%	107%	101%	102%	91.6%	103%	100%	95.5%	95.9%
COc1ccc(C/C(C)=C(\c2ccc(O)cc2)c2ccc(OCCN3CCCCC3)cc2)cc1	90.1%	103%	93.8%	95.6%	72.6%	72.3%	87.7%	79.2%	76.8%	89.4%	90.8%	22.8%	87.6%	104%	79.9%	81.7%	98.8%	83%	110%	40.4%
O=C(CSc1nnnn1-c1ccccc1)Nc1ccc(Oc2ccccc2)cc1	101%	87.5%	114%	95.6%	110%	75%	79.3%	101%	102%	110%	111%	120%	133%	94.2%	111%	101%	100%	111%	96.2%	111%
N=C(N)c1ccc(-c2ccc(-c3ccccc3)o2)o1	49.6%	78.5%	60.3%	46.9%	6.8% (active)	24.2%	50.5%	26.2%	33.4%	-73.1% (active)	46.3%	9.73% (active)	50.3%	29.8%	47%	38.1%	44%	35.3%	69.3%	14.1%
COC12C=C/C(=C(/C(=O)OCCSc3ccnn3C)C(=O)CCCCCCCCC3(OC)C=C/C(=C(/C(=O)OCCSc4ccnn4C)C(=O)CCCCCCCC1)O3)O2	-44% (active)	-53.6% (active)	11.6%	27.9%	3.85% (active)	-18.9% (active)	-17.3% (active)	5.51% (active)	-29.2% (active)	-41.7% (active)	23%	1.16% (active)	-32.2% (active)	-11% (active)	-79.1% (active)	16%	-3.35% (active)	-0.264% (active)	40.3%	-3.79% (active)
Nc1c(Br)cc2c(c1Br)Cc1cc([N+](=O)[O-])ccc1-2	81.3%	69%	98.4%	90.3%	83.2%	84.8%	97%	86.8%	109%	109%	124%	69.5%	67.3%	90.6%	115%	103%	117%	99.4%	93.5%	111%
